The full ranking holds about 33,000 sequences; the median of “e-score” is about -0.053, and the highest 2% start at about 0.38. Shown is part of a subset that was picked to be rich in the highest values.
The sequences below were run against T1, SIX1 homeodomain (reference allele) (human, UniProt Q15475 108-198) (assay: universal protein binding microarray; Universal all-10-mer PBM (8x60K, AMADID 030236), 300 nM GST-tagged protein, Alexa Fluor 488 anti-GST; buffer, salt, pH and temperature not stated (as in Berger); high values mean tight binding). Conditions: protein: ivt; tags: N-terminal GST; dsDNA, one strand shown.
T1 sequence: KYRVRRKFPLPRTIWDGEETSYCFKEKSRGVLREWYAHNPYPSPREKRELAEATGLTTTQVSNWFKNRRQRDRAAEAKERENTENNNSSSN
In short: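 Binding of GST-tagged homeodomains is given as 8-mer E-scores from the Universal PBM Analysis Suite. The proteins were produced by in vitro transcription/translation, quantified by anti-GST western blot against a recombinant GST standard curve, and applied in duplicate at 300 nM final concentration to universal 'all 10-mer' protein binding microarrays (8×60K format).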

| Sequence | binding signal |
| --- | --- |
| ATTATACG | 0.302 ± 0.0645 E-score |
| GCCTAATA | 0.167 ± 0.0373 E-score |
| GATCGGTA | 0.3365 ± 0.000728 E-score |
| ATCTCCTA | 0.159 ± 0.082 E-score |
| ATACAGGG | 0.295 ± 0.0454 E-score |
| CGGGGGTA | 0.301 ± 0.0117 E-score |
| GGGATACC | 0.455 ± 0.0274 E-score |
| CGATCGTA | 0.212 ± 0.0626 E-score |
| CGATAGCG | 0.228 ± 0.0412 E-score |
| AACACCCG | 0.304 ± 0.00694 E-score |
| AAGATACA | 0.265 ± 0.0451 E-score |
| CAAGATCA | 0.242 ± 0.0215 E-score |
| CGTAACAC | 0.205 ± 0.0442 E-score |
| CCGATAGC | 0.329 ± 0.00875 E-score |
| AGTAAGAT | 0.191 ± 0.00535 E-score |
| ATATAACC | 0.177 ± 0.0584 E-score |
| AACTGATA | 0.409 ± 0.0324 E-score |
| ACATGATA | 0.426 ± 0.0281 E-score |
| ATCCTGTC | 0.228 ± 0.0128 E-score |
| AGACGATC | 0.285 ± 0.0103 E-score |
| CGATATTC | 0.317 ± 0.0233 E-score |
| ACAGTGAT | 0.199 ± 0.0229 E-score |

| Sequence | binding signal |
| --- | --- |
| GATTGATA | 0.381 ± 0.046 E-score |
| GGATAACC | 0.297 ± 0.00525 E-score |
| TACTACTA | 0.195 ± 0.0204 E-score |
| ACTATCGA | 0.263 ± 0.00274 E-score |
| CACGATAG | 0.245 ± 0.0038 E-score |
| TATGGGGA | 0.232 ± 0.0667 E-score |
| ATTTGATC | 0.215 ± 0.0531 E-score |
| GGATTAAA | 0.231 ± 0.111 E-score |
| GATAAGGA | 0.183 ± 0.0109 E-score |
| TGACACCA | 0.466 ± 0.0154 E-score |
| AGAGTATC | 0.465 ± 0.0179 E-score |
| AGTATGAT | 0.2824 ± 0.000431 E-score |
| AAAGATAC | 0.365 ± 0.0561 E-score |
| CTCAAGGA | 0.164 ± 0.0491 E-score |
| ATACGATC | 0.388 ± 0.00595 E-score |
| TCAATCCA | 0.163 ± 0.0587 E-score |
| AACCATAT | 0.303 ± 0.013 E-score |
| GATACTGC | 0.44524 ± 0.000438 E-score |
| CAGATTAC | 0.187 ± 0.0577 E-score |
| CTATCTCC | 0.217 ± 0.0476 E-score |
| CGATATTA | 0.365 ± 0.045 E-score |
| ATGCGGTA | 0.265 ± 0.0333 E-score |

| Sequence | binding signal |
| --- | --- |
| ACGATACG | 0.4317 ± 0.000841 E-score |
| TGAGATCA | 0.33 ± 0.0117 E-score |
| AGCTATCA | 0.313 ± 0.116 E-score |
| CCCCATCG | 0.152 ± 0.0278 E-score |
| AATAACAC | 0.151 ± 0.0395 E-score |
| AGGTGTAC | 0.182 ± 0.0154 E-score |
| CGGATCGC | 0.395 ± 0.05 E-score |
| GTATCGGA | 0.451 ± 0.0142 E-score |
| ATCATGAC | 0.197 ± 0.0404 E-score |
| GATCCCCA | 0.387 ± 0.046 E-score |
| AAACACCC | 0.253 ± 0.0462 E-score |
| TACACCCA | 0.341 ± 0.0149 E-score |
| CTCCATCA | 0.157 ± 0.0276 E-score |
| CGTCTAAG | 0.193 ± 0.0194 E-score |
| ATGCCAGG | 0.161 ± 0.00747 E-score |
| ATATCGGG | 0.4018 ± 0.00171 E-score |
| ATAGCGGA | 0.227 ± 0.0403 E-score |
| GTATGCGA | 0.225 ± 0.0379 E-score |
| GAATGATC | 0.306 ± 0.0507 E-score |
| TGGATACA | 0.351 ± 0.0427 E-score |
| CGGGATAA | 0.17 ± 0.0308 E-score |
| GATCTCGA | 0.221 ± 0.00099 E-score |

| Sequence | binding signal |
| --- | --- |
| ATCATCCG | 0.348 ± 0.0124 E-score |
| AACGGTGT | 0.253 ± 0.00261 E-score |
| CGTATACC | 0.367 ± 0.014 E-score |
| AGGATCAA | 0.352 ± 0.036 E-score |
| ATATTAAC | 0.156 ± 0.0934 E-score |
| AGACGATA | 0.363 ± 0.0344 E-score |
| GTAGATCA | 0.29 ± 0.0141 E-score |
| GATAGGGA | 0.376 ± 0.00884 E-score |
| AGATATCC | 0.442 ± 0.0272 E-score |
| ATTATCCC | 0.274 ± 0.0711 E-score |
| GAGGATCA | 0.369 ± 0.0176 E-score |
| TATCAACA | 0.399 ± 0.0298 E-score |
| TATGATAA | 0.17 ± 0.026 E-score |
| ATGGATCG | 0.345 ± 0.0571 E-score |
| ATCTTGCA | 0.216 ± 0.0388 E-score |
| GGAGCATA | 0.213 ± 0.018 E-score |
| CATATCGC | 0.424 ± 0.0197 E-score |
| GAGTGATC | 0.336 ± 0.0148 E-score |
| GGATTCGA | 0.212 ± 0.0426 E-score |
| CAAGGATA | 0.342 ± 0.00822 E-score |
| CTGTGATC | 0.328 ± 0.00414 E-score |
| GGCGATCA | 0.338 ± 0.00739 E-score |

— PMC10668032, “Altered binding affinity of SIX1-Q177R correlates with enhanced WNT5A and WNT pathway effector expression in Wilms tumor”
